Test systems include NCI-H23 lung; NCI-H226 lung; NCI-H322M lung; HOP-62 NSCLC; NCI-H460 lung; HOP-92 NSCLC; A549/ATCC NSCLC; 786-0 renal; COLO 205 colon; DU-145 prostate; K-562 leukemia; MALME-3M melanoma; MDA-MB-231 breast; RXF 393 renal; SF-268 CNS; SF-295 CNS; SF-539 CNS; UACC-257 melanoma; M14 melanoma; NCI-H522 lung.
Holding throughout (experiment): NCI-60 one-dose screen, 48 h (100 = growth as untreated, 0 = no growth, -100 = all killed)
Conditions in all cases: 10 µM unless noted

This is part of a sample that, as a whole, favours compounds with a hit. Of some 83,000 tested, about 20% had one in any assay.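 Assay: single dose, 48 h. Readout: percent growth (0 = no net growth; negative = cell death). Active: <10.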 A number with no mark means an inactive call. The source made the active and inactive calls.

Regarding `COc1ccc(Cl)cc1Nc1nc(C(F)(F)F)ccc1C(=O)N/N=C/c1ccc([N+](=O)[O-])cc1`, the growth in the assay with NCI-H23 lung is 18%; in the assay on NCI-H226 lung, 13.6%; in the assay on NCI-H322M lung, -1.09% (active); in the assay with HOP-62 NSCLC it was 11.4%; in the assay with NCI-H460 lung, 0.872% (active); in the assay on HOP-92 NSCLC, -47.7% (active). In addition, the growth was 6.02% (active) with A549/ATCC NSCLC; 8.42% (active) in the assay on 786-0 renal; 9.91% (active) with COLO 205 colon; 12.8% in the assay with DU-145 prostate; 2.07% (active) with K-562 leukemia; 11.5% in the assay on MALME-3M melanoma. The growth in the assay on MDA-MB-231 breast is -14.9% (active); with RXF 393 renal, 13%; in the assay on SF-268 CNS, 15.3%; in the assay on SF-295 CNS, -52% (active); with SF-539 CNS, 10.8%; with UACC-257 melanoma it was -3.41% (active). Also, the growth in the assay with M14 melanoma is 36.2%.

As for `Cc1nc(N/N=C/c2cn(-c3ccccc3)nc2-c2cc3ccccc3oc2=O)sc1N=Nc1ccccc1`, the growth with NCI-H23 lung was 93.7%; with NCI-H226 lung it was 95.4%; with NCI-H322M lung it was 104%; with NCI-H460 lung it was 99.7%; in the assay with HOP-92 NSCLC, 97.1%; in the assay on NCI-H522 lung it was 66.2%. The growth in the assay with A549/ATCC NSCLC is 96.6%; in the assay with 786-0 renal it was 97.3%; in the assay on COLO 205 colon, 105%; with DU-145 prostate, 105%; with K-562 leukemia, 34%; in the assay with MALME-3M melanoma it was 89.6%. In addition, the growth is 87.7% in the assay with MDA-MB-231 breast; 94.6% with RXF 393 renal; 94.9% in the assay with SF-268 CNS; 81.6% in the assay on SF-295 CNS; 87.7% in the assay with SF-539 CNS; 94.5% with UACC-257 melanoma. In the assay on M14 melanoma, the growth is 70.7%.

`COc1ccc(-c2cn(Cc3cc4ccccc4s3)nn2)cc1OCCN1CCCCC1`: the growth in the assay on NCI-H23 lung is 78.3%; with NCI-H226 lung, 95.6%; in the assay with NCI-H322M lung, 94.2%; in the assay on HOP-62 NSCLC, 84%; with NCI-H460 lung it was 90%; in the assay with HOP-92 NSCLC, 50%. Besides, the growth with A549/ATCC NSCLC was 80.2%; with 786-0 renal, 69.1%; with COLO 205 colon, 60.7%; in the assay on DU-145 prostate, 85.7%; in the assay with K-562 leukemia, 16.3%; with MALME-3M melanoma, 5.75% (active). The growth in the assay with MDA-MB-231 breast is 45.9%; in the assay on RXF 393 renal, 44.2%; in the assay on SF-268 CNS, 70.8%; with SF-295 CNS it was 70.6%; with SF-539 CNS, 79.7%; with UACC-257 melanoma, 41.1%. Besides, the growth with M14 melanoma is -29.4% (active).

Consider `COC1C(O)CC(OC2CC(OC3CC(O[C@@H]4C(=O)c5c(cc6cc(OC7CC(OC8CC(O)C(O)C(C)O8)C(O)C(C)O7)c(C)c(O)c6c5O)CC4[C@H](OC)C(=O)O)OC(C)C3O)OC(C)C2O)OC1C` (stereo partly specified), for which the growth with NCI-H23 lung was 6.6% (active); with NCI-H226 lung it was -36.1% (active); with NCI-H322M lung it was 14.5%; in the assay with HOP-62 NSCLC it was 1.26% (active); in the assay with NCI-H460 lung it was 13.5%; in the assay on HOP-92 NSCLC, 20.4%. In addition, the growth in the assay with A549/ATCC NSCLC is 8.44% (active); in the assay on 786-0 renal, 34.7%; in the assay with COLO 205 colon, 14.7%; with DU-145 prostate, 22.3%; with K-562 leukemia, 21.2%; in the assay with MALME-3M melanoma it was 13.9%. The growth in the assay with MDA-MB-231 breast is 48.4%; in the assay on RXF 393 renal, -45.7% (active); in the assay on SF-268 CNS it was 28.4%; with SF-295 CNS, 10.9%; in the assay on SF-539 CNS it was 5.86% (active); with UACC-257 melanoma, -8.56% (active). Also, the growth in the assay on M14 melanoma was 35.4%.

For the compound `C(=C(\C1=NCCN1)n1ccc2ccccc21)/c1ccccc1`, the growth was 97% in the assay on NCI-H23 lung; 93.5% in the assay on NCI-H226 lung; 97.7% in the assay on NCI-H322M lung; 101% with NCI-H460 lung; 78.7% in the assay with HOP-92 NSCLC; 89.7% in the assay with NCI-H522 lung. The growth was 99.9% in the assay on A549/ATCC NSCLC; 98.3% in the assay on 786-0 renal; 107% with COLO 205 colon; 103% with DU-145 prostate; 96.7% in the assay with K-562 leukemia; 93.4% in the assay with MALME-3M melanoma. Also, the growth was 96.8% in the assay on MDA-MB-231 breast; 89.9% in the assay with RXF 393 renal; 91.8% in the assay with SF-268 CNS; 99.3% in the assay on SF-295 CNS; 99.5% with SF-539 CNS; 93.3% in the assay on UACC-257 melanoma. Besides, the growth in the assay with M14 melanoma is 91.4%.

Regarding `Cn1c2ccccc2c2c3c(c4c5cc(Br)ccc5n(C)c4c21)C(=O)N(O)C3=O`, the growth in the assay with NCI-H23 lung is 2.91% (active); with NCI-H226 lung, 14.8%; in the assay on NCI-H322M lung, 31.8%; with NCI-H460 lung, 4.42% (active); in the assay with HOP-92 NSCLC it was 40.8%; in the assay on NCI-H522 lung, 25.4%. The growth in the assay with A549/ATCC NSCLC is 40.3%; with 786-0 renal it was 14.6%; in the assay with COLO 205 colon, 23.2%; in the assay on DU-145 prostate it was -50.7% (active); in the assay on K-562 leukemia it was 10.4%; in the assay on MALME-3M melanoma, 42.4%. In addition, the growth in the assay on MDA-MB-231 breast is -32% (active); in the assay with RXF 393 renal it was -24.8% (active); in the assay with SF-268 CNS, -0.663% (active); in the assay on SF-295 CNS it was 25.9%; in the assay on SF-539 CNS, -27.7% (active); in the assay on UACC-257 melanoma, 48.6%.

Take `COC12C=C/C(=C(/C(=O)OCc3cncnc3)C(=O)CCCCCCCCC3(OC)C=C/C(=C(/C(=O)OCc4cncnc4)C(=O)CCCCCCCC1)O3)O2`: the growth with NCI-H23 lung is -49.9% (active); in the assay on NCI-H226 lung, -78% (active); in the assay with NCI-H322M lung, -66% (active); with HOP-62 NSCLC it was 9.7% (active); in the assay on NCI-H460 lung, -20.5% (active); in the assay with HOP-92 NSCLC, -59.7% (active). Besides, the growth in the assay on A549/ATCC NSCLC is -7.89% (active); with 786-0 renal it was -70.7% (active); in the assay on COLO 205 colon it was -30.5% (active); with DU-145 prostate, -42.7% (active); in the assay with K-562 leukemia, -16.8% (active); in the assay with MALME-3M melanoma, -70.8% (active). In addition, the growth is 5.88% (active) in the assay on MDA-MB-231 breast; -74.2% (active) in the assay with RXF 393 renal; -10.6% (active) in the assay on SF-268 CNS; -13.8% (active) in the assay with SF-295 CNS; -27% (active) in the assay on SF-539 CNS; -12.7% (active) in the assay with UACC-257 melanoma. The growth with M14 melanoma is -12.3% (active).

In the case of `O=S(=O)(N=C1C(Cl)=C(Cl)C(=NS(=O)(=O)c2ccccc2)C(Cl)=C1Cl)c1ccccc1`, the growth with NCI-H23 lung is 73.3%; with NCI-H226 lung it was 97.5%; in the assay with NCI-H322M lung it was 97.4%; in the assay on NCI-H460 lung, 39.1%; with HOP-92 NSCLC, 134%; with NCI-H522 lung it was 39.3%. The growth in the assay with A549/ATCC NSCLC is 74.4%; with 786-0 renal it was 118%; in the assay with COLO 205 colon, 98.4%; in the assay on DU-145 prostate it was 20.5%; in the assay with K-562 leukemia, 65.6%; with MALME-3M melanoma, 113%. Moreover, the growth in the assay with MDA-MB-231 breast was 98.8%; in the assay with RXF 393 renal it was 64.7%; with SF-268 CNS it was 87.1%; with SF-295 CNS, 64.2%; in the assay with SF-539 CNS, 109%; with UACC-257 melanoma it was 68.9%. Besides, the growth in the assay on M14 melanoma is 94.1%.

The values are drawn from PubChem BioAssay (NCI).
